A short description of assay [1]: Nuclear factor erythroid 2-related factor 2/antioxidant responsive element (Nrf2/ARE) small molecule agonists: luciferase reporter gene qHTS assay in human keratinocytes (AID 1919969). Note: nearly all actives have a fitted effect of over 35% in size. Note: potency is the fitted concentration of half-maximal effect.
Assay [2] has as its target Gonadotropin-releasing hormone receptor (Homo sapiens) (UniProt P30968). Nature of the assay: Human gonadotropin-releasing hormone receptor (GnRHR) small molecule agonists, calcium flux assay in GnRHR-HEK293 cells (AID 1920063). Note: nearly all actives have a fitted effect of over 35% in size. Note: potency is the fitted concentration of half-maximal effect. In a few lines:
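Fluorescence kinetics (480 nm excitation, 540 nm emission; 3 min, 1 s steps) report calcium mobilisation in human GnRHR-HEK293 cells in agonist mode. Dye incubation: 1 h, 37 C.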

Assay [3] has as its target KiSS-1 receptor (Homo sapiens) (UniProt Q969F8). Nature of the assay: Human kisspeptin (KISS1R) small molecule agonists, calcium flux assay in KISS1R-HEK293 cells (AID 1920064; active = well fitted activation curve with a large enough effect in the repeat runs; note: potency is the fitted concentration of half-maximal effect). The procedure, abridged:
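Measures KISS1R agonism through calcium-sensitive dye fluorescence in stably transfected HEK293 cells, read for 3 min after pin-tool compound delivery; 15-point titrations in triplicate.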

The nature of assay [4]: G protein-coupled receptor (GPCR) small molecule agonists, calcium flux assay: HEK293 wild type cell line counter screen (AID 1920065). Note: potency is the fitted concentration of half-maximal effect. In a few lines: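 Readout: fluorescence at 480 nm excitation/540 nm emission, sampled at 1 s intervals for 3 min. Cells had been cultured 18 h, then dye-loaded 1 h at 37 C before compound or ATP addition.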
The nature of assay [5]: p53 small molecule agonists, cell-based qHTS assay with human liver microsomes (AID 1963577). The procedure, abridged:
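Compounds act here after metabolic activation: human liver microsomes and NADPH, both at 0.5 mg/mL final, were co-added to p53RE-bla cells. Incubation ran 16 h at 37 C, followed by LiveBLAzer detection.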

The nature of assay [6]: p53 small molecule agonists, cell-based qHTS assay with rat liver microsomes (AID 1963578). The procedure, abridged: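 Read-out is beta-lactamase reporter fluorescence (LiveBLAzer, 2 h, room temperature, dark) in p53RE-bla cells treated 16 h at 37 C with compound, rat liver microsomes and NADPH, both 0.5 mg/mL final.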
Assay [7] in a line: p53 small molecule agonists, cell-based qHTS assay with rat liver microsomes: qHTS cell viability counter screen (AID 1963580). Note: nearly all actives have a fitted effect of over 45% in size. Note: potency is the fitted concentration of half-maximal effect. The procedure, abridged:
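HCT-116 p53RE-bla, 4,000 cells/well, 5 h pre-incubation; cpd + rat liver microsomes 0.5 mg/mL + NADPH 0.5 mg/mL (final); 16 h, 37 C; CellTiter-Glo, 30 min RT; luminescence.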

Assay [8] deals with 5-hydroxytryptamine receptor 2A (Homo sapiens) (UniProt P28223). Nature of the assay: 5-hydroxytryptamine receptor 2A (HTR2A) small molecule antagonists, cell-based qHTS assay (AID 1963586). Note: nearly all actives have a fitted effect of over 45% in size. In a few lines:
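Antagonist-mode intracellular calcium assay: DOI (4 nM) added after 5 min compound pre-incubation at room temperature to dye-loaded HTR2A-CHO cells. Fluorescence followed for 3 min, sampled every second.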

The target is the same in assay [9]. Put plainly: 5-hydroxytryptamine receptor 2A (HTR2A) small molecule agonists, cell-based qHTS assay (AID 1963587). Note: nearly all actives have a fitted effect of over 30% in size. Note: potency is the fitted concentration of half-maximal effect. In a few lines: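 Kinetic calcium-flux fluorescence (2 min, 1 sec intervals) after compound addition in agonist mode. HTR2A-CHO cells were cultured 18 h, then dye-loaded 1 h at 37 C.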
The target of assay [10] is Muscarinic acetylcholine receptor M1 (Homo sapiens) (UniProt P11229). Nature of the assay: Cholinergic receptor muscarinic 1 (CHRM1) small molecule antagonists, cell-based qHTS assay (AID 1963588). Note: nearly all actives have a fitted effect of over 40% in size. In a few lines:
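CHRM1-CHO calcium-flux assay, antagonist mode. Cells were seeded 18 h, dye-loaded 1 h at 37 C and given compound for 5 min at RT, then acetylcholine was added at 50nM. FDSS fluorescence was read 3 min; 15 concentrations, three runs.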

The target is the same in assay [11]. Nature of the assay: Cholinergic receptor muscarinic 1 (CHRM1) small molecule agonists, cell-based qHTS assay (AID 1963589). Note: nearly all actives have a fitted effect of over 35% in size. Note: potency is the fitted concentration of half-maximal effect. The procedure, abridged:
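Each compound was tested at 15 concentrations across three independent runs on dye-loaded CHO cells stably expressing human CHRM1, reading intracellular calcium fluorescence kinetically at 1 sec intervals.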

The nature of assay [12]: cAMP Responsive Elements (CRE) small molecule agonists, cell-based qHTS assay (AID 1963590). The procedure, abridged: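 Cell line: CRE-bla HEK 293T; medium DMEM/10% dialyzed FBS/0.1 mM NEAA/1 mM pyruvate/25 mM HEPES; 3 h compound exposure; beta-lactamase FRET readout after 2 h substrate loading at RT.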
Assay [13] is described as follows: cAMP Responsive Elements (CRE) small molecule antagonists, cell-based qHTS assay (AID 1963591; active = well fitted inhibition curve with a large enough effect in the signal ratio in the repeat runs, not every such curve was filed as active; the % refers to the signal ratio). In a few lines: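 Inhibition of NKH477-driven (0.25 uM final) CRE-beta-lactamase signal in HEK293T cells, 3 h compound exposure at 37 °C, detected by FRET substrate fluorescence.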
The nature of assay [14]: p53 small molecule agonists, cell-based qHTS assay with human liver microsomes: qHTS cell viability counter screen (AID 1963579). Note: nearly all actives have a fitted effect of over 45% in size. In a few lines: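 Cells carrying the p53 response-element beta-lactamase reporter are treated for 16 h at 37 C with test compounds in the presence of human liver microsomes and NADPH (both 0.5 mg/mL final); ATP-based CellTiter-Glo luminescence then reports viability.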

A short description of assay [15]: p53 small molecule agonists, cell-based qHTS assay: qHTS cell viability counter screen (AID 1963581). Note: nearly all actives have a fitted effect of over 45% in size. The procedure, abridged:
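In the same plates used for the p53 bla reporter, HCT-116 cells given compounds for 16 h at 37 C received CellTiter-Glo; luminescence was recorded 30 min later at room temperature.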

Assay [16] has as its target Beta-2 adrenergic receptor (Homo sapiens) (UniProt P07550). Nature of the assay: Adrenergic beta2 receptor (ADRB2) small molecule antagonists, cell-based qHTS assay (AID 1963592). Note: nearly all actives have a fitted effect of over 50% in size. Note: potency is the fitted concentration of half-maximal effect. In a few lines:
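Cells (CHO, stable ADRB2 overexpression) incubated 18-20hr at 37C; compounds added from DMSO; agonist mix (1nM isoproterenol, 100uM IBMX, 25uM Ro-20-1724) added; 0.5hr RT; d2-cAMP and anti-cAMP-cryptate added; 1hr RT; 665/615 nm read.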

Assay [17] has the same target. Nature of the assay: Adrenergic beta2 receptor (ADRB2) small molecule agonists, cell-based qHTS assay (AID 1963593).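 Note: CHO cells stably overexpressing human ADRB2.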 The procedure, abridged: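 CHO cells stably over-expressing ADRB2 were plated overnight at 37C, then dosed with compounds plus a stimulation mix containing 100uM IBMX and 25uM Ro-20-1724 for 0.5hr at room temperature. cAMP was measured by HTRF competition, 1hr.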

Assay [18] deals with D(2) dopamine receptor (Homo sapiens) (UniProt P14416). Put plainly: Dopamine D2 receptor (DRD2) small molecule agonists, cell-based qHTS assay (AID 1963594). Note: nearly all actives have a fitted effect of over 35% in size. Note: potency is the fitted concentration of half-maximal effect. The procedure, abridged:
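cAMP accumulation in DRD2-HEK293 cells measured by HTRF after 1 h detection; compounds added 10 min before NKH477 (200nM […]) forskolin-analogue stimulation, 30 min at room temperature, with Ro20-1724 present at 0.1 mM final.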

Assay [19] shares this target. Put plainly: Dopamine D2 receptor (DRD2) small molecule antagonists, cell-based qHTS assay (AID 1963595; active = well fitted inhibition curve with a large enough effect in the signal ratio in the repeat runs, with a control signal flat; the % refers to the signal ratio; note: potency is the fitted concentration of half-maximal effect). The procedure, abridged:
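HEK293 cells stably expressing DRD2, preincubated with 0.1 mM Ro20-1724 and compounds 10 min, were stimulated with 200 nM NKH477 plus 12 nM quinpirole for 30 min at room temperature; cAMP measured by HTRF (665/620 nm).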

Assay [20] in a line: p53 small molecule agonists, cell-based qHTS assay (AID 1963582; active = well fitted activation curve with a large enough effect in the signal ratio in the repeat runs, not every such curve was filed as active; the % refers to the signal ratio; note: potency is the fitted concentration of half-maximal effect). The procedure, abridged:
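Compounds are pin-transferred in DMSO onto p53RE-bla cells and incubated 16 h at 37 C. The B/G FRET beta-lactamase substrate is then applied for 2 h at RT and fluorescence recorded.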

This is an account of results in PubChem BioAssay (Tox21).

Molecules are shown by their SMILES. Where “and” joins values, the source holds several entries; their conditions need not be identical. Equal values may be shown once. Results filed as inconclusive are left out. Calls of active or inactive are those of the source. Unless noted, calls come from the whole dose curve.

D(2) dopamine receptor (Homo sapiens), sequence (P14416 whole entry, looked up): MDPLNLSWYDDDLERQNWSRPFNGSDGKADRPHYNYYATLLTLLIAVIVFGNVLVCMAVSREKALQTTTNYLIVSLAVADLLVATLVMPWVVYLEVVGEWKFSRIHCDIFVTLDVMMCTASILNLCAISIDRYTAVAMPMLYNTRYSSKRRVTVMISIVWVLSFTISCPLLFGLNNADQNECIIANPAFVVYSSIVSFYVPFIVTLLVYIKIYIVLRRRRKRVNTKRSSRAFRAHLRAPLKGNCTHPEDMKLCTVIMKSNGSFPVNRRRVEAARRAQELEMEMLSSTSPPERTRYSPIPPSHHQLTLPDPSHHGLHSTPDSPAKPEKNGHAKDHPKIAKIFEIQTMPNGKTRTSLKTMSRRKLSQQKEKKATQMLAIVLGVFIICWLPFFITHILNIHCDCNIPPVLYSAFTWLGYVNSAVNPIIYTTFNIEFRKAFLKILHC
KiSS-1 receptor (Homo sapiens), sequence (Q969F8 whole entry, looked up): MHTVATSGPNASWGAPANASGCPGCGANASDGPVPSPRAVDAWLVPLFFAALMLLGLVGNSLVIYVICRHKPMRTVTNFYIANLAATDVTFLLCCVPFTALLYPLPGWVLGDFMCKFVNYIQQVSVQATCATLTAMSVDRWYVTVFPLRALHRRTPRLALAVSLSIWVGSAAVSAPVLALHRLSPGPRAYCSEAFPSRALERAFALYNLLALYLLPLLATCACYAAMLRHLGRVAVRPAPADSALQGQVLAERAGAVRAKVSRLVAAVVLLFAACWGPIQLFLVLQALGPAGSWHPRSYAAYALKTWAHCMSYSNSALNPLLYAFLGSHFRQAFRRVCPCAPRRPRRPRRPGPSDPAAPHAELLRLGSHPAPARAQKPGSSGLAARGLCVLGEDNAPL
Muscarinic acetylcholine receptor M1 (Homo sapiens), sequence (P11229 whole entry, looked up): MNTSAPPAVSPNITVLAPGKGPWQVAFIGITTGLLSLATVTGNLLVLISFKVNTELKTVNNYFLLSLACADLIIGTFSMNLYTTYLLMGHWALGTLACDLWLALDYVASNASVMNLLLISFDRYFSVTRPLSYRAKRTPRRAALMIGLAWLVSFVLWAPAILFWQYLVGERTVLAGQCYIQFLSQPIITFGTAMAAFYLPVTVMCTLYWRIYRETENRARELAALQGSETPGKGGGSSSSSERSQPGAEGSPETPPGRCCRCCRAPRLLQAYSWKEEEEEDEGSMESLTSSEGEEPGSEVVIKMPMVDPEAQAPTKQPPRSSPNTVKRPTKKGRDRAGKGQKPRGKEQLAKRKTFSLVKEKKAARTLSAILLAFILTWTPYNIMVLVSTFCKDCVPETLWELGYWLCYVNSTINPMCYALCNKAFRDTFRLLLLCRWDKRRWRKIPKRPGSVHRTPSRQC
5-hydroxytryptamine receptor 2A (Homo sapiens), sequence (P28223 whole entry, looked up): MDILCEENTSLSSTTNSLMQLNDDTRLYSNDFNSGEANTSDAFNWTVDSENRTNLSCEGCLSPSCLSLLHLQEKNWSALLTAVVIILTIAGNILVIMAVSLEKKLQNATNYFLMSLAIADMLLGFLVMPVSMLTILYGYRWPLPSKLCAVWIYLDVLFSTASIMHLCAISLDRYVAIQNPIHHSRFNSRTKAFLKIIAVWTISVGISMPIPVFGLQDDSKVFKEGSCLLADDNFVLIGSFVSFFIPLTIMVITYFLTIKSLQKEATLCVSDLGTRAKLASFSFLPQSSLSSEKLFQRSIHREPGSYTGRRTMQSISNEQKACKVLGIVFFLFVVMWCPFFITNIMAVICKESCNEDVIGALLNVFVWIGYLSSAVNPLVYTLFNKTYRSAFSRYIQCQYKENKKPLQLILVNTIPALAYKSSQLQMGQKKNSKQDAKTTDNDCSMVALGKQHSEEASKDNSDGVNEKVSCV
Gonadotropin-releasing hormone receptor (Homo sapiens), sequence (P30968 whole entry, looked up): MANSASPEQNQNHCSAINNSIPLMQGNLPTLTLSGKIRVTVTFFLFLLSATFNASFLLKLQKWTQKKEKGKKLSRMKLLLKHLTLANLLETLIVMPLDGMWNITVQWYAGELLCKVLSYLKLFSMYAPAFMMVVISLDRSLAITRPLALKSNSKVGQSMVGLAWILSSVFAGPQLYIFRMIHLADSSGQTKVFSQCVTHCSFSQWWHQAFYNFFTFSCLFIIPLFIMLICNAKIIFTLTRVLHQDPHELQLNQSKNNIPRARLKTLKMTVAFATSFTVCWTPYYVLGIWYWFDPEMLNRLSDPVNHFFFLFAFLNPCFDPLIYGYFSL
Beta-2 adrenergic receptor (Homo sapiens), sequence (P07550 whole entry, looked up): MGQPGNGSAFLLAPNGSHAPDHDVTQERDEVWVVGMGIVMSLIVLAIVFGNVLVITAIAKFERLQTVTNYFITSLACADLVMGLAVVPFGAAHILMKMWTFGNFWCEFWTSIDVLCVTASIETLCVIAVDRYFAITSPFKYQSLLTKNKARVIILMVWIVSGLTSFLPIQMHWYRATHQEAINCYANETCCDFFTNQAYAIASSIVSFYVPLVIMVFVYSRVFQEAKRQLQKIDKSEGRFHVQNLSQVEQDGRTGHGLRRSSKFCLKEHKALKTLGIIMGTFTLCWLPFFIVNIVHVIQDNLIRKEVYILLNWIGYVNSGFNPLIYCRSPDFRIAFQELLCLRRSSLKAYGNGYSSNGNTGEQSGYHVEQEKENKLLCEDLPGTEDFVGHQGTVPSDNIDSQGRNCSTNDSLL

`CCN(Cc1cccc(S(=O)(=O)O)c1)c1ccc(C(=C2C=CC(=[N+](CC)Cc3cccc(S(=O)(=O)O)c3)C=C2)c2ccccc2S(=O)(=O)[O-])cc1`: the Potency entry in [1], in [2], in [3], in [4], in assay [5] and in assay [6] was “inactive” each time. Besides, the Potency entry in assay [8], in assay [9], in assay [10], in assay [11], in assay [12] and in assay [13] was “inactive” in each case. Moreover, in [7], the Potency is 20.5 µM (active).
On to `N#C/C(=C1/SC[C@@H](c2ccc(Cl)cc2Cl)S1)n1ccnc1`, for which the Potency result in [1], in assay [2], in assay [3], in [4], in assay [5] and in assay [14] was “inactive” each time. In addition, the Potency entry in [7], in assay [15], in [8], in [9], in assay [10] and in assay [11] was “inactive” in each case. For the same compound, the Potency entry in [16], in assay [17] and in [19] was “inactive” in each case. Also, the Potency in assay [18] is 26.6 µM (active).
For `Nc1ccc2cc3ccc(N)cc3nc2c1`, the Potency is 1.54 µM (active) and 6.68 µM (active) in assay [1]; 38.9 µM (active) and 16.9 µM (active) in [2]; 49 µM (active) and 23.9 µM (active) in assay [3]; 38.9 µM (active) and 16.9 µM (active) in assay [4]; 1.82 µM (active) in assay [20]; 19.5 µM (active) and 19 µM (active) in assay [9]. Besides, in assay [11], the Potency is 43.6 µM (active) and 23.9 µM (active). In addition, the Potency entry in [5], in assay [14], in assay [7], in [15], in [8] and in [10] was “inactive” in each case. Also, the Potency result in assay [18] and in assay [19] was “inactive” each time.
As for `CNCC[C@@H](Oc1ccccc1C)c1ccccc1`, the Potency entry in [1], in [2], in assay [3], in assay [4], in assay [5] and in [6] was “inactive” in each case. In addition, the Potency result in assay [20], in assay [9], in [11], in assay [13], in assay [16] and in assay [19] was “inactive” each time.
Take `CCN(CC)C(=O)c1cc(S(=O)(=O)Cc2ccccc2)c(N2CCC(c3ccccc3)CC2)cc1N(CC)CCN(C)C`: the Potency entry in assay [1], in assay [2], in assay [3], in assay [4], in [5] and in assay [6] was “inactive” in each case. For the same compound, the Potency result in [7], in [15], in [9], in [11] and in assay [18] was “inactive” each time. The values for the Potency in [16] and in assay [19] were 24.1 µM (active) and 21.4 µM (active), respectively.
`O=C1CCC/C=C\CCCCCCCCCC1`: in [1], the Potency was 54.5 µM (active). In addition, the Potency result in assay [2], in assay [3], in [4], in assay [5], in [6] and in assay [15] was “inactive” in each case. In addition, the Potency entry in assay [20], in assay [8], in assay [9], in [10], in [11] and in assay [16] was “inactive” throughout. Besides, the Potency result in assay [17], in [18] and in assay [19] was “inactive” throughout.
In the case of `CC(Cc1ccc(O)c(O)c1)C(C)Cc1ccc(O)c(O)c1` (stereo unspecified), the Potency in assay [1] is 68.6 µM (active). Further, the Potency result in assay [2], in assay [3], in [4], in [5], in assay [6] and in [15] was “inactive” throughout. Besides, the Potency entry in assay [11], in assay [18] and in assay [19] was “inactive” throughout.
Consider `CCCCCOc1ccccc1/C(=C\SC)n1ccnc1`, for which the Potency in assay [1] is 5.96 µM (active). Moreover, the Potency result in [2], in [3], in assay [4], in assay [5], in assay [6] and in assay [7] was “inactive” each time. The Potency entry in [20], in [8], in [9], in assay [10], in [11] and in assay [16] was “inactive” each time. Also, the Potency result in assay [17], in assay [18] and in assay [19] was “inactive” each time.
